# PubChem BioAssay AID602229 (The Scripps Research Institute Molecular Screening Center, 2012)
# About 1,300 (0.36%) of roughly 360,000 compounds were called active.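 Rule for the calls: active = inhibition above the mean of all tested compounds plus 3 SD (cut at about 70% in these data); inactive = the rest.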 What follows is part of a selection rich in actives, with near analogues and random picks from the rest.
# Molecular target: Photoreceptor-specific nuclear receptor (Homo sapiens) (UniProt Q9Y5X4)
# Assay: NR2E3 agonists in two-hybrid cells, primary screen, cell-based, luminescence, CHO-S, Gal4-NCOR/VP16-NR2E3 (AID 602229);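 note: 0% = DMSO with NR2E3 transfected cells and 100% = cells lacking NR2E3 construct; higher means lower luciferase signal from less NR2E3 corepressor binding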
# Details: luciferase, at 3.98 µM, active compounds read high
# Photoreceptor-specific nuclear receptor (Homo sapiens), sequence (Q9Y5X4 whole entry, looked up, the tested form may be a part): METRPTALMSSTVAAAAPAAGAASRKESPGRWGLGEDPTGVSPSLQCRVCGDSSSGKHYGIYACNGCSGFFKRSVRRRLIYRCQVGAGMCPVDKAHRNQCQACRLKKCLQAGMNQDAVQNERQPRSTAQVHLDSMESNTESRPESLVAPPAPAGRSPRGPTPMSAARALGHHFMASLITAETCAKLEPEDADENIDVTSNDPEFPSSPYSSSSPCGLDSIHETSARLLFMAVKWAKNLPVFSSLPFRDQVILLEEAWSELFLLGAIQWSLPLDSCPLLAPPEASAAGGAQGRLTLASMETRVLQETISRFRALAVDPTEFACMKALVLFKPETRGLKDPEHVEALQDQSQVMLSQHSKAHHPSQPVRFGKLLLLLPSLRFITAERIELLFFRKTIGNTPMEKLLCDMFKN
row,Compound,inhibition of corepressor binding
1,CCOCc1c(C(=O)N2CCN(Cc3ccc(Br)s3)CC2)oc2ccccc12,-14.4% (inactive)
2,CCc1nnc(NC(=O)CSc2nc3c(c(=O)n2-c2ccccc2OC)SCC3)s1,-5.3% (inactive)
3,COc1cnc(-c2ccccn2)nc1Oc1ccc(C(C)(C)C)cc1,103% (active)
4,COc1ccc(S(=O)(=O)N2CCN(c3ncnc4c(-c5ccccc5)nsc34)CC2)cc1,-27.3% (inactive)
5,O=C(CCc1nnc(CCCCc2ccccc2)o1)NC(c1cccnc1)C(F)(F)F (centres undefined),-10.3% (inactive)
6,COc1ccc(CCNC(=O)CSCc2ccc(Br)cc2)cc1OC,-15% (inactive)
7,CCCN(CC(=O)Nc1ccc(OC)c(OC)c1)CC(=O)Nc1ccc(F)c(F)c1F,-8.16% (inactive)
8,O=C(CCc1nnc2ccc(NCCCN3CCCC3=O)nn12)NCc1ccccc1Cl,8.39% (inactive)
9,COc1cccc(CNC(=O)CCN2C(=S)NC(C)(C)CC2C)c1 (centres undefined),9.24% (inactive)
10,CN(CC(=O)Nc1cccc(F)c1)C(=O)C1=COCCO1,-5.12% (inactive)
11,Cc1ccnc(NC(=O)Cn2ccc([N+](=O)[O-])n2)c1,-2.77% (inactive)
12,O=C(NCc1ccccc1)c1cccc(NC(=O)C2CCCCC2)c1,-12.6% (inactive)
13,O=C(Nc1cc(-c2ccccc2)nn1-c1ccccc1F)c1ccc([N+](=O)[O-])cc1,7.55% (inactive)
14,CCCCC(=O)N(c1ccc(OC)cc1)C1C=CS(=O)(=O)C1 (centres undefined),-26% (inactive)
15,Cc1nc(NC(=O)CCC(=O)O)sc1C(=O)N(C)C,-26.6% (inactive)
16,N#Cc1cccc(CSc2nnc(CCCO)n2-c2ccccc2)c1,1.83% (inactive)
17,Cc1noc(C)c1S(=O)(=O)Nc1cc(C(F)(F)F)ccc1N1CCOCC1,4.86% (inactive)
18,Cc1ccc(N(CCC(=O)O)S(=O)(=O)c2cccc(C(F)(F)F)c2)cc1,4.8% (inactive)
19,Cc1ccc(-c2cnc(C(O)c3cc(Cl)cc(Cl)c3)[nH]2)cc1 (centres undefined),-10.6% (inactive)
20,CCCCC[C@@H]1C=C(C(=O)OCC)[C@H](c2ccccc2)N1S(=O)(=O)c1ccc(C)cc1,16.2% (inactive)
21,COc1ccc(S(=O)(=O)N2CCN(C(C)C(=O)Nc3ccc(C(C)C)cc3)CC2)cc1 (centres undefined),94.6% (active)
22,Cc1nc([N+](=O)[O-])c(NCCCO)n1Cc1ccccc1,-10.6% (inactive)

row,Compound,inhibition of corepressor binding
1,COc1ccc(S(=O)(=O)N2CCc3ccccc32)cc1C(=O)Nc1cc(S(C)(=O)=O)ccc1Cl,-23.6% (inactive)
2,O=C(Nc1nnc(-c2ccccc2)o1)c1cc(-c2cccs2)nc2ccccc12,88.7% (active)
3,CCOC(=O)C1=NNC2(c3ccc(Cl)cc3)C(=O)N(c3cc(C)cc(C)c3)C(=O)C12 (centres undefined),3.14% (inactive)
4,Cc1cc(C)c(S(=O)(=O)NCC2CCC(C(=O)NCc3ccc4c(c3)OCO4)CC2)c(C)c1 (centres undefined),-8.75% (inactive)
5,COC(=O)C1C(=O)c2c([nH]c(C(=O)OCCSC)c2C)CC1C (centres undefined),-86.8% (inactive)
6,OC(c1ccc(F)cc1)c1ncc(-c2cccc(C(F)(F)F)c2)[nH]1 (centres undefined),30.1% (inactive)
7,N#CC1=C(N)Oc2[nH]c(=S)[nH]c(=O)c2C12C(=O)Nc1ccccc12 (centres undefined),-7.36% (inactive)
8,CCc1nc(N2CCN(C(C)=O)CC2)c2c3c(sc2n1)CCCC3,-27.3% (inactive)
9,Cn1c(=O)oc2cc(S(=O)(=O)N3CCC(C(=O)Nc4ccc(OC(F)(F)F)cc4)CC3)ccc21,-16.6% (inactive)
10,Cc1ccc([N+](=O)[O-])cc1S(=O)(=O)N1CCCN(C)CC1,-11.3% (inactive)
11,COc1ccc(NS(=O)(=O)c2ccc(N3CCN(CCO)CC3)c([N+](=O)[O-])c2)cc1,17.4% (inactive)
12,CCC(=O)c1ccc(OCC(O)Cn2nc(C)c(C(C)=O)c2C)cc1 (centres undefined),-7.85% (inactive)
13,CCOC(=O)c1cccc(NS(=O)(=O)c2c(C(=O)N3CCCCCC3)c(C)n(C)c2C)c1,-3.88% (inactive)
14,Cc1cc(C(=O)NC2CC(C)(C)Cc3c2cnn3-c2ccccc2)n[nH]1 (centres undefined),-26.5% (inactive)
15,COc1cc(C(=O)NCc2nnc(SCC(=O)Nc3nc4ccc(C)cc4s3)o2)cc(OC)c1OC,-10.1% (inactive)
16,Cc1ccc(S(=O)(=O)N2CCN(c3ncnc4ccccc34)CC2)cc1,89.9% (active)
17,COc1cccc(N(CC(=O)NC2CCCC2)C(=O)CCCC(=O)Nc2ccccn2)c1,-5.7% (inactive)
18,Cc1ccc(CN(N=Nc2nonc2N)c2nonc2N)c(C)c1,-19.7% (inactive)
19,CCCOc1ccc(CN(CCO)CCO)cc1C(=O)OC,5.92% (inactive)
20,COc1cc(NS(=O)(=O)c2ccc3ccccc3c2)c2ncccc2c1,48% (inactive)
21,CCOC(=O)C1CCCN(C(=O)c2cc(-c3cccs3)oc2C)CC1 (centres undefined),-1.14% (inactive)
22,Cc1nnc(SCC(=O)Nc2ncc3c(n2)CC(C)(C)CC3=O)s1,-5.27% (inactive)

row,Compound,inhibition of corepressor binding
1,C=C(Br)CN1CCN(CC(=C)Br)CC1,-7.79% (inactive)
2,Cc1nc2c(OCc3ccc(Cl)cc3)cccn2c1N(C)Cc1cccs1,-14.4% (inactive)
3,C=CCn1c(C)cc(C2=NNC(=NCC)SC2)c1C,89.3% (active)
4,O=C1CC(=O)Nc2cc(S(=O)(=O)N3CCN(c4cccc(C(F)(F)F)c4)CC3)ccc2N1,-3.07% (inactive)
5,O=C(CCn1c(=O)oc2ccccc21)Nc1ccon1,-8.66% (inactive)
6,CCCc1cc(=O)[nH]c(SCc2ccc(C#N)cc2)n1,-25.9% (inactive)
7,COc1cccc(CNS(=O)(=O)c2ccc3c(c2)CC(C)N3C(=O)C2CCC2)c1 (centres undefined),87.5% (active)
8,Cc1nc(-c2ccc(F)cc2)c(CC(=O)Nc2cc(S(=O)(=O)N3CCCCC3)ccc2C)s1,82.8% (active)
9,CCOC(=O)C1CCN(S(=O)(=O)c2c(C)noc2C)CC1,-11.3% (inactive)
10,O=C(CN1CCC(NC(=O)C2CC2)CC1)Nc1ccccc1[N+](=O)[O-],-17.5% (inactive)
11,COCCNc1nc(-n2nc(C)cc2C)nc2sc3c(c12)CCCC3,91.3% (active)
12,N#CCCN(C(=O)Nc1ccc(Cl)c(Cl)c1)C1CCCCC1,-1.19% (inactive)
13,COc1ccc(-c2ccc(C(=O)NC(C)C)c3occc23)c(C)c1,15.3% (inactive)
14,O=C1C=C(c2ccnc3cc(Cl)ccc23)C[C@@H](c2ccc3c(c2)OCO3)C1,85.8% (active)
15,Cc1nn(-c2ccccc2)c(=O)c2noc(C)c12,-0.89% (inactive)
16,CC1CC1C(=O)OCC(=O)c1c(N)n(C)c(=O)n(C)c1=O (centres undefined),4.9% (inactive)
17,CN(C)c1ccc(NC(=O)CSc2n[nH]c(-c3ccco3)n2)cc1,-21.3% (inactive)
18,COc1ccc(NS(=O)(=O)c2ccc(Oc3c(C#N)cccc3C#N)cc2)cc1,86.5% (active)
19,O=C(C1CCN(S(=O)(=O)c2ccc(Br)s2)CC1)N1CCN(c2ccccc2)CC1,-1.63% (inactive)
20,C/C(=N\NC(=S)NCc1ccccc1)c1ccc(Cl)cc1,73.8% (active)
21,COc1ccc(S(=O)(=O)n2nc(C)c(S(=O)(=O)N3CCOCC3)c2C)cc1,-29.6% (inactive)
22,COc1ccc(N(C)S(=O)(=O)c2ccc3c(c2)CC(C)N3C(=O)C2CC2)c(OC)c1 (centres undefined),-11.9% (inactive)

row,Compound,inhibition of corepressor binding
1,COc1ccccc1Oc1ccc(S(=O)(=O)Nc2cccnc2)cc1,96.3% (active)
2,CCCC(=O)N1CCC1(C)C(=O)Nc1ccc(-n2cncn2)cc1 (centres undefined),1.35% (inactive)
3,Fc1cccc(CSc2nnc3ccc(-c4ccncc4)nn23)c1,6.42% (inactive)
4,Cc1nc(CNS(=O)(=O)c2ccc(Oc3ccccc3)cc2)cs1,92.4% (active)
5,Cc1ccc(NC(=S)N(CCN(C)C)Cc2cccs2)cc1C,-15.7% (inactive)
6,Cc1oc2c(F)c(F)c(F)c(F)c2c1S(=O)(=O)Nc1cccc(C(F)(F)F)c1,110% (active)
7,C=CCn1c(C23CC4CC(CC(C4)C2)C3)n[nH]c1=S,-1.8% (inactive)
8,Cc1cc(C)nc(NC(=O)Nc2ccccc2C(F)(F)F)n1,-48.1% (inactive)
9,Cc1ccc(NC(=O)CN(C)CC(=O)Nc2cccc(F)c2)cc1[N+](=O)[O-],84.2% (active)
10,COCC(=O)N1CCc2ccc(NC(=O)c3ccccc3Cl)cc2C1,-6.67% (inactive)
11,Cc1c(C(=O)N(Cc2ccccc2)Cc2cccnc2)cnn1-c1ccc(F)cc1,0.5% (inactive)
12,CC(=O)N1CCCc2cc(S(=O)(=O)N3CCCC(C(=O)N4CCN(c5cccc(Cl)c5)CC4)C3)ccc21 (centres undefined),97.5% (active)
13,CS(=O)(=O)Nc1ccccc1N=C(c1ccccc1)c1ccccc1,7.7% (inactive)
14,CC(C(=O)N1CCOCC1)N1c2cccc3cccc(c23)S1(=O)=O (centres undefined),-0.03% (inactive)
15,CN(C)C(=S)N=c1ssc(=S)n1Cc1ccco1,91.5% (active)
16,Cc1ccc(S(=O)(=O)N2CCN(Cc3cccc(C)c3O)CC2)cc1,4.5% (inactive)
17,Cn1cc(CN2CCCCC2c2ccccn2)c(-c2ccc3c(c2)OCCO3)n1 (centres undefined),-4.51% (inactive)
18,OC[C@@H]1CN(Cc2cccs2)C[C@H](n2cnc3c(NC4CCCC4)ncnc32)O1,-11.2% (inactive)
19,CCn1c(/C=C/c2ccc([N+](=O)[O-])o2)nc2ccccc2c1=O,9.98% (inactive)
20,Cc1cc(C)c(S(=O)(=O)c2cc(F)ccc2C)c(=O)[nH]1,-8.41% (inactive)
21,CCN(CC)S(=O)(=O)c1ccc(N(C)CCc2ccc(OC)c(OC)c2)nc1,14.8% (inactive)
22,Cc1ccc(C(=O)OC2=CC(=O)CC(C)(C)C2)cc1,-13.1% (inactive)

row,Compound,inhibition of corepressor binding
1,CCCn1nnnc1NCc1ccc(CC)cc1,8.66% (inactive)
2,Cc1[nH]n(C(N)=S)c(=O)c1N=Nc1ccc(Cl)cc1Cl,-3.9% (inactive)
3,COC(=O)c1ccc(NS(=O)(=O)c2cc3c4c(c2)C(C)C(=O)N4CCC3)cc1 (centres undefined),-17.2% (inactive)
4,CCCCC[C@@H]1C=C(C(=O)O)[C@H](c2ccc(C#N)cc2)N1S(=O)(=O)c1ccc(C)cc1,-8.3% (inactive)
5,CCOc1ccccc1N1CCN(C(=O)c2ccc3[nH]c(C)c(C)c3c2)CC1,-57.3% (inactive)
6,COc1ccc(NC(=O)C2=NNC(=O)CC2)cc1S(=O)(=O)N1CCCCC1,-7.29% (inactive)
7,O=C(NCc1ccccc1)C(=O)NCC1OCCN1S(=O)(=O)c1ccc(Br)cc1 (centres undefined),10.3% (inactive)
8,C=CCn1c(SCC(=O)c2ccc(Br)cc2)nnc1C(C)NC(=O)Cc1ccc(OC)cc1 (centres undefined),22.7% (inactive)
9,COc1cccc(N2CCN(C(=O)C3CCCN(S(=O)(=O)c4cnc[nH]4)C3)CC2)c1 (centres undefined),-11% (inactive)
10,CCc1cccc(NC(=O)C2CCCN(S(=O)(=O)c3ccc4[nH]c(=O)ccc4c3)C2)c1 (centres undefined),-18.2% (inactive)
11,Cc1ccc(S(=O)(=O)N2CCN(C(=O)Cc3sc(C)nc3-c3ccc(F)cc3)CC2)c(C)c1,-15.2% (inactive)
12,CCCCC(NS(=O)(=O)c1ccc(C)cc1)C(=O)Oc1ccc2c3c(c(=O)oc2c1)CCC3 (centres undefined),-22.6% (inactive)
13,CCC(=O)N1CCN=C1SCc1ccc(F)cc1,3.93% (inactive)
14,CCc1nc2ccc(C(=O)NC3CCN(Cc4ccccc4)CC3)cn2c1N(CC)CCOC,-6.67% (inactive)
15,O=C(CC(O)(C(F)(F)F)C(F)(F)F)Nc1ccc(Cl)c(Cl)c1,107% (active)
16,O=S(=O)(Nc1ccc(Oc2ncccn2)c(Cl)c1)c1ccc(F)cc1,-0.77% (inactive)
17,O=C(OC12CC3CC(CC(C3)C1)C2)c1ccc(NCc2cc(O)ccc2O)cc1,91.5% (active)
18,O=C(Nc1nnc(-c2ccc(Cl)cc2)o1)c1ccccc1Br,-48% (inactive)
19,O=C(CSc1ccccn1)N1CCN(S(=O)(=O)c2ccc(Cl)cc2)CC1,-21.8% (inactive)
20,CCn1c(CNC(=O)c2cc(OC)c(OC)c(OC)c2)cc2cc(C)ccc21,89.3% (active)
21,CS(=O)(=O)c1ccc2nnn(OCC(=O)Nc3cccc(C#N)c3)c2c1,-3.52% (inactive)
